High-throughput results from PubChem.
ERa SRC1 pot: ER-alpha (human) coactivator binding potentiation. P03372. TR-FRET ERalpha-LBD/SRC-Cy5 coactivator binding, 2 h; 100 = basal binding, no effect. coactivator binding (% of control), % at 25.6 µM. 86,000 tested, 1.3% active; in the data active = activity above about 200%;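 note: binding measured in presence of low estradiol as agonist stimulus; 0% = peptide alone without receptor and 100% = receptor with peptide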
ERa coact inh: ER-alpha (human) coactivator binding inhibition; TR-FRET ER-alpha LBD / SRC-1 peptide, estradiol-bound; 86,000 tested, 1.7% active; P03372; inhibition, % at 25.6 µM; in the data active = inhibition above about 50%;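 note: 0% = receptor plus peptide control and 100% = peptide only without receptor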
FAK blocker: inhibitors of human focal adhesion kinase. Q05397. 97,000 tested, 0.84% active. biochemical FAK kinase activity assay. inhibition, %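 (tested at 7 µM)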; in the data active = inhibition above about 19%;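 note: 0% = DMSO and 100% = reference compound high control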
Target sequence (Q05397 whole entry, looked up): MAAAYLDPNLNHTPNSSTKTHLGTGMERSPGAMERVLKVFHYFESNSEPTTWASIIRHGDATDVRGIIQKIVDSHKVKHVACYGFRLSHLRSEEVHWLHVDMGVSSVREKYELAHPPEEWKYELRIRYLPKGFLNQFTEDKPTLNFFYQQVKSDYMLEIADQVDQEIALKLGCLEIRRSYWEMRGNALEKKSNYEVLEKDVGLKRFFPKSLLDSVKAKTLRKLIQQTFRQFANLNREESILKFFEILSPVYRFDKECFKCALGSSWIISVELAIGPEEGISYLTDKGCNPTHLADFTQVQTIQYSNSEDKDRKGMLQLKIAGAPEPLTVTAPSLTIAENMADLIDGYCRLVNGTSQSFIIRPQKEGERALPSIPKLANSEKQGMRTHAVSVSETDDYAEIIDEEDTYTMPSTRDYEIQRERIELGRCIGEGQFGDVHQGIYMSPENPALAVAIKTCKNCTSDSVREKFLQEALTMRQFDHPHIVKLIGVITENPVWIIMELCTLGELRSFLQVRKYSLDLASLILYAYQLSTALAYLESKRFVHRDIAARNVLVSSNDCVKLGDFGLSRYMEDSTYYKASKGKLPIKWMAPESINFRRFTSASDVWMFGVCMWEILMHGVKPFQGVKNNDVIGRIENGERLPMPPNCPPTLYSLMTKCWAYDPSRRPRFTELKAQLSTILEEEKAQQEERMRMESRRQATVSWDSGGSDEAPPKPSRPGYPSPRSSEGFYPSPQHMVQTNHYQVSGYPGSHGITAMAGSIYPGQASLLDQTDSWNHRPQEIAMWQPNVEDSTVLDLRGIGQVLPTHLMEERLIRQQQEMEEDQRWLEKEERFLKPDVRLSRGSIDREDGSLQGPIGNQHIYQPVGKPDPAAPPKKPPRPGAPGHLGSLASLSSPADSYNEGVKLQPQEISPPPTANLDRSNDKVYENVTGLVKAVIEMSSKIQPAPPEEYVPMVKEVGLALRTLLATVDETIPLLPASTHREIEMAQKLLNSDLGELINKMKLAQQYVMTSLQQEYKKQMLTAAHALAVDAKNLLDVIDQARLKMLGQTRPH
ERb coact inh: blocks coactivator binding to human estrogen receptor beta. Q92731. TR-FRET ER-beta LBD / SRC1-Cy5 peptide binding; receptor agonist-loaded with 1 µM estradiol. inhibition, % at 25.6 µM. 86,000 tested, 1.3% active;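 active = compounds whose percent inhibition of the receptor-coactivator binding signal exceeds about 50% in the single-dose screen, limit read from the data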;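 note: 0% = receptor plus peptide wells without compound and 100% = peptide-only wells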
Starred values were filed as active, the others as inactive; · = not tested or not shown; [ ] = another dose, or the depositor's remark. Compounds with a hit are over-represented: about 3.2% of the library has one in this group of screens.

SMILES	ERa SRC1 pot	ERa coact inh	FAK blocker	ERb coact inh
O=C(CSc1nc2ccccc2o1)NCCOc1ccccc1	117	-4	5	-14
CCOc1ccc(-n2c(N)c(C(=O)NCc3ccco3)sc2=S)cc1	82	-4	-5	-8
CC(C)(C)NC(=O)CN(C(=O)CNC(=O)c1cccs1)c1ccc2c(c1)OCCO2	·	·	-8	·
O=S(=O)(NCc1ccc2c(c1)OCO2)c1cccc(S(=O)(=O)N2CCOCC2)c1	90	8	3	1
Cc1nn(-c2ccccc2)c(C)c1C(=O)OCC(=O)N1c2ccccc2NC(=O)C1(C)C	73	1	-1	0
COc1ccc(C(=O)CSc2nnc(CNC(=O)c3ccc(OC)cc3)n2C)cc1	98	26	3	-6
CCc1ccccc1NC(=O)c1cnc2scc(C)n2c1=O	216*[fluorescence artefact?]	10	2	11
O=C(Nc1c(-c2ccccc2)nc2sccn12)c1ccccc1	71	72*[fluorescence artefact?]	·	71*[fluorescence artefact?]
Cc1nnc(Oc2ccccc2F)c2ccccc12	128	51*	11	26
O=C(Nc1cccc(C(F)(F)F)c1)c1cnc2n(c1=O)CCS2	285*[fluorescence artefact?]	2	-9	6
CCc1nnc2n1N=C(c1ccc(-c3cc(Cl)ccc3Cl)o1)CS2	79	59*	12	34
CCCC(=O)Nc1nnc(COC)s1	103	0	-14	-1
COc1ccc(OC)c(/C=N/c2oc(-c3ccco3)c(-c3ccco3)c2C#N)c1	41	62*	15	73*
CCn1c(=NC(=O)CN2C(=O)CCC2=O)sc2c(OC)ccc(OC)c21	·	·	1	·
CN(CC1CCCO1)S(=O)(=O)c1ccc(C(=O)Nc2nc3cc4c(cc3s2)OCO4)cc1 (configuration not stated)	86	63*[fluorescence artefact?]	1	19
N#Cc1c(NCCCO)nc(-c2ccco2)c2c1CCCC2	95	8	-1	2
CCOc1ccc(N2CSC3=C(C#N)C(c4ccco4)CC(=O)N3C2)cc1 (configuration not stated)	94	51*	-1	52*
COc1cccc(Nc2nc(=O)[nH]nc2C)c1	104	-2	3	-2
COc1ccccc1N1CSC2=C(C#N)C(c3ccc(SC)cc3)CC(=O)N2C1 (configuration not stated)	45	64*[fluorescence artefact?]	-1	61*[fluorescence artefact?]
CN1CCN(c2ccc(NC(=O)c3cccc(OCc4ccccc4)c3)cc2)CC1	42	37	12	62*[fluorescence artefact?]
COc1cc(Cl)c(S(=O)(=O)NCc2cccnc2)cc1Cl	87	-9	1	2
NC(=O)c1oc2ccccc2c1NC(=O)c1ccc(F)cc1	·	·	18	·
COCCCn1c2nc3ccccc3nc2c2c(=O)n(Cc3ccccc3Cl)cnc21	257*	9	·	12
COc1ccc(Nc2nnc(SCc3cc(=O)n4ccsc4n3)s2)cc1	52	76*[fluorescence artefact?]	4	52*
N#CC(C(=O)Nc1ccccc1)=C1CCCCC1	90	-1	·	74*
SMILES	ERa SRC1 pot	ERa coact inh	FAK blocker	ERb coact inh
CCOC(=O)COn1c(=O)c(=O)n(O)c2ccccc21	74	36	·	50*[fluorescence artefact?]
O=C(COc1ccccc1)N(CCc1ccccc1)c1nc(-c2ccc(F)cc2)cs1	·	·	-2	·
Cn1c2ccccc2c2cc(C(=O)OCC(=O)N3CC(=O)Nc4ccccc43)sc21	670*[fluorescence artefact?]	-1	-9	17
Cc1ccc(-n2ncc3c(NCc4ccco4)ncnc32)c(C)c1	86	10	·	21
N#Cc1cc2c(nc1SCc1ccccc1)CCC2	283*[fluorescence artefact?]	55*[fluorescence artefact?]	3	59*[fluorescence artefact?]
O=C(COC(=O)c1cc(-c2ccc(Cl)s2)nc2ccccc12)NCc1ccco1	65	23	-2	27
COc1ccccc1-c1cc(C(F)(F)F)n2ncc(S(=O)(=O)c3ccccc3)c2n1	·	·	-7	·
CN1CCc2c(sc(/N=C/c3cccs3)c2C(N)=O)C1	70	24	4	74*[fluorescence artefact?]
COCCn1c(C)cc(C(=O)COC(=O)c2cc3c(s2)CCC3)c1C	50	76*[fluorescence artefact?]	18	66*
CCN(CC)S(=O)(=O)c1cccc(-c2nnc(SCc3nnc(-c4cccs4)o3)n2N)c1	106	35	1	22
COc1ccc(N2CCN(c3ncnc4c3[nH]c3ccccc34)CC2)cc1	93	-8	2	-9
CCCOc1ccccc1NC(=O)/C=C/C(N)=O	117	-3	0	-2
O=C(Nc1ccc(Cc2ccncc2)cc1)C1CCC(N2C(=O)C3CC=CCC3C2=O)CC1 (configuration not stated)	64	55*	1	53*
O=C(Nc1ccc(-c2noc(CCc3ccccc3)n2)cc1)c1ccco1	99	12	·	22
CCCc1nnc(NC(=O)c2c(O)c3cccc4c3n(c2=O)CCC4)s1	93	15	·	56*[fluorescence artefact?]
CCCCC(CC)C(=O)NCCCN1CCN(CCCNC(=O)C(CC)CCCC)CC1 (configuration not stated)	122	-11	·	-7
COc1ccccc1Cn1c(=O)c2ccccc2n2c(Sc3ncnc4sccc34)nnc12	259*[fluorescence artefact?]	0	-7	24
O=C(Nc1nnc(C23CC4CC(CC(C4)C2)C3)s1)c1ccc(N2C(=O)CCC2=O)cc1	107	16	3	12
CCOC(=O)CSc1nc2ccc(N3CCOCC3)cc2c(=O)n1Cc1ccccc1	125	1	7	-9
CN(C)CCCN1C(=O)C(=O)/C(=C(/O)c2ccc(S(=O)(=O)N(C)C)cc2)C1c1ccncc1 (configuration not stated)	116	5	·	-13
COc1ccc(S(=O)(=O)N(Cc2ccccc2)Cc2nc3ccccc3c(=O)[nH]2)cc1	116	-2	-2	-5
O=C(O)c1ccccc1C(=O)NCc1ccccc1	101	7	3	2
Cc1cc(NC(=O)CSc2nc3c(c(=O)n2-c2ccc(Br)cc2)SCC3)no1	126	60*[fluorescence artefact?]	0	29
Cc1nc(Nc2nc(-c3ccccc3)cc(=O)[nH]2)nc2ccccc12	239*	20	4	-2
O=C(c1ccc(F)cc1)N1CCCCC(Sc2nnnn2-c2ccccc2)C1=O (configuration not stated)	85	-11	4	-4
SMILES	ERa SRC1 pot	ERa coact inh	FAK blocker	ERb coact inh
Cn1c(SCc2cc(=O)n3cc(Br)ccc3n2)nnc1C1COc2ccccc2O1 (configuration not stated)	65	68*	-6	49
O=C(CCSc1nc(-c2ccco2)cc(C(F)(F)F)n1)Nc1ccc2c(c1)OCO2	107	9	-2	15
COCCCNC(=O)Cn1nnc(-c2ccc(NC(=O)c3ccc(F)cc3)cc2)n1	258*[fluorescence artefact?]	48	·	46
CSc1ccc(/C=N/n2c(C)cc(C)cc2=O)cc1	82	-7	4	12
CCSc1nnc(-c2sc3nnc(-c4ccccc4)c(-c4ccccc4)c3c2N)o1	·	·	-3	·
COc1ccc2c(C)nc(Nc3nc(C)cc(C)n3)nc2c1	243*	17	8	26
O=S(=O)(NCCc1csc(-c2cccnc2)n1)c1ccc(Cl)s1	32	83*	16	41
COc1ccc(C(=O)CSc2nnc(-c3ccccn3)n2Cc2ccco2)cc1	271*[fluorescence artefact?]	14	2	14
